This is a sample that favours compounds with a hit; in the whole collection about 5.7% have one here.
L3MBTL1 inh: blocks human L3MBTL1; AID 485360; AlphaScreen L3MBTL1–H3K9me1 peptide binding; Q9Y468; Potency, µM (doses to about 57.1 µM), hits mostly inhibitors; 230,000 compounds, 0.66% hits; further: nearly all actives have a fitted effect of over 60% in size
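Read-out is AlphaScreen signal from streptavidin donor and nickel chelate acceptor beads (10 ug/mL final each) bridging L3MBTL1 (50 nM) and biotinylated K9-monomethylated H3(1-15) peptide (75 nM), after 30 min compound exposure at room temperature.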
JMJD2A Tudor inh: JMJD2A Tudor domain (human) inhibition. AID 504339. Potency, µM (series often up to 114 µM), usual class: inhibitors. 390,000 compounds, 4.4% hits. AlphaScreen JMJD2A-Tudor / H3K4me3 peptide binding; further: nearly all actives have a fitted effect of over 50% in size
BAZ2B inh: blocks human BAZ2B; Potency, µM (doses to about 114 µM), most hits filed as inhibitors; AlphaScreen BAZ2B-H3K14Ac peptide displacement; 360,000 compounds, 4.4% hits; further: nearly all actives have a fitted effect of over 60% in size
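BAZ2B (50 nM) with biotin-H3(5-23)K14Ac peptide (50 nM) in PBS pH 7.4, 0.01% Tween-20, preformed 30 min, then compound 30 min at room temperature; top concentration 110uM. AlphaScreen streptavidin donor/nickel chelate acceptor beads (10 ug/mL final), 20 min dark, signal read.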
PI5P4Ka inh: inhibitors of human PI5P4K alpha. P48426. PI5P4Kalpha enzyme, ADP-Glo luminescence, 60 min; active compounds read low. max response, %. 330,000 compounds, 1.2% hits. AID 652105; active means max response of -50% or lower; inconclusive means between -30% and -50%; inactive means -30% or higher; further: value at the top dose of about 77 µM
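ADP-Glo luminescence end-point after a 60 min room-temperature kinase reaction. PI5P4Kalpha and substrate in HEPES pH 7.4 buffer with EGTA, 0.1% CHAPS and 5% DMSO; ATP at 5 microM final.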
KDM4E inh: JMJD2E (human) inhibition; JMJD2E catalytic domain, FDH-coupled NADH fluorescence (FDH is formaldehyde dehydrogenase); 230,000 compounds, 1.6% hits; Potency, µM (series often up to 57.1 µM), hits mostly inhibitors; active means well fitted inhibition curve with a large enough effect, not every such curve was filed as active; inconclusive means small, poorly fitted or top-dose-only effect, or another doubt; inactive means no such curve, though single readings can be large or run the other way; further: nearly all actives have a fitted effect of over 50% in size
Target sequence (B2RXH2 1-337 limits assumed): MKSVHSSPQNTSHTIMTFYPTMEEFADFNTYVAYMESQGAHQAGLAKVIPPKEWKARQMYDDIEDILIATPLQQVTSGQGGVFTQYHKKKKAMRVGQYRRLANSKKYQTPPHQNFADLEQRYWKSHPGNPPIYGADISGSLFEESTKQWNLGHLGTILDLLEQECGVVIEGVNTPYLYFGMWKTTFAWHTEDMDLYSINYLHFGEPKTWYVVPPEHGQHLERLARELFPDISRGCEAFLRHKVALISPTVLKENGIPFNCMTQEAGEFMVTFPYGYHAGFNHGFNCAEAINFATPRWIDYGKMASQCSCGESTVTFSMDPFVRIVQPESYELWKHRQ
HP1b binding inh: blocks HP1-beta chromodomain binding to methylated histone tails; Potency, µM (doses to about 114 µM), usual class: inhibitors; P83916; 390,000 compounds, 0.56% hits; AlphaScreen HP1-beta / biotin-H3K9me3 peptide binding; further: nearly all actives have a fitted effect of over 70% in size
Target sequence (P83916 whole entry, looked up): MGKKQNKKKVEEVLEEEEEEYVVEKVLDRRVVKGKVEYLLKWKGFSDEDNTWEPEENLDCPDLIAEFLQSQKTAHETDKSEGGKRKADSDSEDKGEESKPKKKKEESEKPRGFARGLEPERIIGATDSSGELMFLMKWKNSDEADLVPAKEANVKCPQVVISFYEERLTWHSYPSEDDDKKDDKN
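Compound inhibition of the preformed complex between 50 nM HP1-beta and 50 nM biotinylated H3K9me3 peptide was read by AlphaScreen. Buffer was PBS pH 7.4 with 0.01% Tween-20. Incubations ran 30 min at room temperature, with 10 ug/mL donor/acceptor beads.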
ADP-Glo counter: counter-screen for PI5P4K inhibitors: ADP-Glo detection interference, no enzyme; Potency, µM (highest dose often 76.9 µM), actives largely listed as inhibitors; 1,100 tested, under 10 active; AID 743285; shares compounds with PI5P4Ka inh; ADP-Glo detection counter-screen, luciferase luminescence, no enzyme
A number is an active result. Unless noted, the call rests on the fitted dose curve; in most records, active means well fitted curve in the direction sought with a large enough effect; inconclusive means small, poorly fitted or top-dose-only effect, or another doubt; inactive means no such curve, though single readings can be large; an effect the other way counts as inactive or inconclusive.

`COC(=O)Cc1c(C)nc2nc(-c3ccc(C)cc3)[nH]n2c1=O` gave JMJD2A Tudor inh inactive, BAZ2B inh inactive, PI5P4Ka inh -72.4, KDM4E inh inconclusive, HP1b binding inh inactive and ADP-Glo counter inactive.
CC(=O)Nc1ccc(-c2csc(Nc3ccccn3)n2)cc1 was read as JMJD2A Tudor inh inactive, BAZ2B inh inactive, PI5P4Ka inh inactive, KDM4E inh inactive and HP1b binding inh inactive.
`COc1ccc(CN2C(=O)c3cccc4cccc(c34)C2c2nc3ccccc3[nH]2)cc1` (centres undefined) gave PI5P4Ka inh inactive.
COC(=O)[C@]12CCCCC=C1N(Cc1cccc3ccccc13)C(=O)[C@H](CC(=O)NCc1ccc(C)o1)C2 was read as PI5P4Ka inh -52.4 and ADP-Glo counter inactive.
`COc1cccc(/C=N/NC(=O)C(c2ccncc2)N2CCOCC2)c1` (centres undefined) gave L3MBTL1 inh inactive, JMJD2A Tudor inh inactive, BAZ2B inh inactive, PI5P4Ka inh inactive, KDM4E inh inactive and HP1b binding inh inactive.
COc1ccc2nc(Nc3sc4c(c3C(N)=O)CCCC4)sc2c1 was read as L3MBTL1 inh inactive, JMJD2A Tudor inh inconclusive, BAZ2B inh inconclusive, PI5P4Ka inh -70, KDM4E inh inactive, HP1b binding inh 22µM and ADP-Glo counter inactive.
`O=C(O)c1cccc(O)c1O` gave JMJD2A Tudor inh inconclusive, PI5P4Ka inh inactive and HP1b binding inh inactive.
COc1ccc2c([N+](=O)[O-])c(Cl)[nH]c2c1 was read as L3MBTL1 inh inactive, JMJD2A Tudor inh 56µM, BAZ2B inh 79µM, PI5P4Ka inh -57, KDM4E inh 16µM, HP1b binding inh inconclusive and ADP-Glo counter inactive.
Screening O=C(Nc1cccc2cccnc12)c1csc(COCCO)n1 returned PI5P4Ka inh inactive and ADP-Glo counter inactive.
`c1ccc(-c2ccc(-c3nc(-c4ccccn4)no3)cc2)cc1` gave JMJD2A Tudor inh inactive, BAZ2B inh inactive, KDM4E inh inconclusive and HP1b binding inh inactive.
O=C(/C=C/c1ccco1)N1CCN(S(=O)(=O)c2ccc(F)c(F)c2F)CC1 was read as JMJD2A Tudor inh inactive, BAZ2B inh inactive, PI5P4Ka inh inactive, KDM4E inh inactive and HP1b binding inh inactive.
CCN(CC)C(=O)CSc1nc2ccc(NC(=O)CSc3nnc(N)s3)cc2s1 was read as L3MBTL1 inh inconclusive, JMJD2A Tudor inh inactive, BAZ2B inh inactive, PI5P4Ka inh -56.7, KDM4E inh inactive, HP1b binding inh inactive and ADP-Glo counter inactive.
`COc1ccc(-c2cc(=O)oc3cc(OC(=O)C4CCCCC4)c(Cl)cc23)cc1` gave L3MBTL1 inh inactive, JMJD2A Tudor inh inactive, BAZ2B inh inactive, PI5P4Ka inh -55.4, KDM4E inh inactive, HP1b binding inh inactive and ADP-Glo counter inactive.
Cc1ccc(C)c2[nH]c(=O)c(CCNC(=O)c3ccc(S(=O)(=O)N4CCOCC4)cc3)cc12 was read as JMJD2A Tudor inh inactive, BAZ2B inh inactive, PI5P4Ka inh -56.8, HP1b binding inh inactive and ADP-Glo counter inactive.
`CCCN(CCC)Cc1cc(=O)oc2ccc3ccccc3c12` gave PI5P4Ka inh inactive.
`CC(=O)Nc1ccc(N2CCC(C)CC2)c([N+](=O)[O-])c1` gave L3MBTL1 inh inactive, JMJD2A Tudor inh inactive, BAZ2B inh inconclusive, PI5P4Ka inh inactive, KDM4E inh inactive and HP1b binding inh inactive.

Source: PubChem BioAssay
